Our source for the Potency and activity change, positive = activation values is PubChem BioAssay (Tox21).

Structures are written as SMILES. Unmarked numbers belong to inactive results. Inconclusive results are not listed. Active and inactive are the calls of the source. Unless noted, calls come from the whole dose curve; as a rule, active = well fitted curve in the direction sought with a large enough effect in the repeat runs; inconclusive = weak or mixed curves; inactive = no such curve, though single readings can be large; an effect the other way counts as inactive or inconclusive.

Assay [1] can be described thus: qHTS assay to identify small molecule agonists of the constitutive androstane receptor (CAR) signaling pathway - cell viability counter screen (AID 1224836). Note: nearly all actives have a fitted effect of over 45% in size. Note: potency is the fitted concentration of half-maximal effect. The method in brief:
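Fluorescence from CellTiter-Fluor indicates live cells after 23 h exposure. The human hepatoma line expresses hCAR and a CYP2B6-2.2kb reporter. Incubation medium contains 0.75 uM PK11195 (final).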
For orientation: qHTS replaces the single test concentration by a dilution series.

Assay [2] in a line: qHTS assay to identify small molecule antagonists of the constitutive androstane receptor (CAR) signaling pathway - cell viability counter screen (AID 1224837). Note: nearly all actives have a fitted effect of over 45% in size. Note: potency is the fitted concentration of half-maximal effect. In a few lines:
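Viability was measured with CellTiter-Fluor in a HepG2 line carrying stably transfected hCAR and a CYP2B6-2.2kb construct. Cells were exposed for 23 hr at 37 C to 15 compound concentrations with 50 nM CITCO as agonist.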

Assay [3] can be described thus: qHTS assay to identify small molecule antagonists of the estrogen related receptor signaling pathway with the pleiotropic PPARgamma coactivator (PGC) from Tox21 10K library (AID 1224841; call rule not given here; note: actives are mostly falling curves and most rising ones were filed inactive; nearly all actives have a fitted effect of over 50% in size; note: potency is the fitted concentration of half-maximal effect). The method in brief:
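Steps: plate 2,000 PGC/ERR cells per well; incubate 6 h at 37 C with 5% CO2; transfer compounds from DMSO stocks by pin tool; incubate 18 h at 37 C; add One-Glo; measure luminescence 30 min later.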

The nature of assay [4]: qHTS assay to identify small molecule agonists of the estrogen related receptor signaling pathway with the pleiotropic PPARgamma coactivator (PGC) from Tox21 10K library (AID 1224842). Note: nearly all actives have a fitted effect of over 15% in size. In a few lines: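 PGC/ERR reporter cells (NTP line) were seeded 2,000 per well, rested 6 h at 37 C/5% CO2, then pin-dosed with compounds in DMSO for 18 h at 37 C; luciferase read by One-Glo luminescence after 30 min at room temperature.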

Assay [5] is described as follows: qHTS assay to identify small molecule agonists of H2AX (AID 1224845; active = well fitted activation curve with a large enough effect in the signal ratio in the repeat runs, not every such curve was filed as active; the % refers to the signal ratio; note: potency is the fitted concentration of half-maximal effect). In a few lines:
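Wild-type CHO-K1 cells plated overnight, then exposed 3 hr at 37C to compounds at 15 concentrations (0.76% DMSO). Lysed, then HTRF anti-pH2AX(S139)-cryptate/anti-H2AX-d2 detection after 24 hr at room temperature; emissions 665 and 620 nm.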

A short description of assay [6]: qHTS assay to identify small molecule antagonists of the estrogen related receptor (ERR) signaling pathway from Tox21 library (AID 1224848). Note: nearly all actives have a fitted effect of over 50% in size. Note: potency is the fitted concentration of half-maximal effect. In a few lines:
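First, 2,000 ERR cells per well were plated and held 6 h at 37 C/5% CO2. Next, compounds in DMSO were pinned in and left 18 h at 37 C. Finally, ONE-Glo was added and luminescence read after 30 min at room temperature.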

The nature of assay [7]: qHTS assay to identify small molecule agonists of the estrogen related receptor (ERR) signaling pathway from Tox21 library (AID 1224849; calls by dose curve; note: nearly all actives have a fitted effect of over 15% in size). The note with it: ERR reporter cell line, ONE-Glo luciferase, 18 h; at 92.4 µM (top of the series) unless noted. In a few lines: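 Cells carrying the ERR reporter were plated and allowed to settle for 6 h, exposed to library compounds for 18 h at 37 C, then lysed with ONE-Glo and luminescence measured.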

Assay [8] in a line: A CellTox Green Cytotoxicity Assay to monitor cytotoxicity in HEK293 cells - 0 hour (AID 1224869). Note: nearly all actives have a fitted effect of over 50% in size. The method in brief:
(§1)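 Cells (HEK293, 600/well) and dye reagent are dispensed together. After 5 h at 37 C, 23 nL compound is pinned in. Plates stay at 37 C for 40 h with fluorescence read at 0h, 8h, 16h, 24h, 32h and 40h.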

Assay [9] can be described thus: qHTS RealTime-Glo MT Cell Viability Assay in HepG2 cells - 40 hour (AID 1224870). Note: nearly all actives have a fitted effect of over 50% in size. Note: potency is the fitted concentration of half-maximal effect. The method in brief: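 HepG2 cells mixed with RealTime-Glo MT reagents (NanoLuc plus cell-permeant prosubstrate) were seeded at 600 cells/well, incubated 5 h at 37 C/5% CO2, then pinned with compounds in DMSO; nonlytic luminescence tracked viability during 40 h treatment.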
Assay [10] is described as follows: A CellTox Green Cytotoxicity Assay to monitor cytotoxicity in HEK293 cells - 40 hour (AID 1224871). Note: nearly all actives have a fitted effect of over 45% in size. Note: potency is the fitted concentration of half-maximal effect. The method in brief: as §1
The nature of assay [11]: qHTS assay to identify small molecule antagonists of the estrogen related receptor signaling pathway with the pleiotropic PPARgamma coactivator (PGC) from Tox21 10K library - cell viability counter screen (AID 1224840; active = well fitted cell-killing curve with a large enough effect in the repeat runs, not every such curve was filed as active; note: nearly all actives have a fitted effect of over 40% in size; note: potency is the fitted concentration of half-maximal effect). The method in brief:
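Multiplexed viability counter screen in the PGC/ERR cell line: cells treated with DMSO-dissolved compounds for 17.5 hours at 37 C, then viability measured as CellTiter-Fluor fluorescence.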

For assay [12], the target named is Thyrotropin receptor (Homo sapiens) (UniProt P16473). The assay can be described thus: qHTS assay to identify small molecule agonists of the thyroid stimulating hormone receptor (TSHR) signaling pathway (AID 1224843; calls by dose curve; note: nearly all actives have a fitted effect of over 45% in size). The method in brief:
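Compounds are titrated over 15 concentrations, in triplicate, onto TSHR-HEK293 cells seeded at 800/well. Plates sit 30 min at room temperature before cAMP-d2 and anti-cAMP cryptate are added; signal is read after a further hour.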

A short description of assay [13]: qHTS assay to identify small molecule agonists of the hypoxia (HIF-1) signaling pathway - cell viability counter screen (AID 1224844; calls by dose curve; note: nearly all actives have a fitted effect of over 50% in size; note: potency is the fitted concentration of half-maximal effect). In a few lines: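 Cytotoxicity was measured in parallel with the HRE-driven beta-lactamase readout: after 17 hrs of compound exposure at 37C, HRE-bla ME-180 cells received CellTiter-Glo and luminescence was recorded 30 min later.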

The nature of assay [14]: qHTS assay to identify small molecule agonists of H2AX - cell viability counter screen (AID 1224847; calls by dose curve; note: nearly all actives have a fitted effect of over 30% in size; note: potency is the fitted concentration of half-maximal effect). In a few lines:
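Viability of CHO-K1 (wild type) cells after 3 hr compound exposure was measured by CellTiter-Glo luminescence.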

The nature of assay [15]: qHTS RealTime-Glo MT Cell Viability Assay in HepG2 cells - 24 hour (AID 1224867). Note: nearly all actives have a fitted effect of over 50% in size. Note: potency is the fitted concentration of half-maximal effect. In a few lines: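 qHTS, HepG2, 600 cells/well, RealTime-Glo (NanoLuc + prosubstrate) added with cells; 5 h preincubation; DMSO compound addition; 37 C; luminescence at 0/8/16/24/32/40 h.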
The nature of assay [16]: qHTS RealTime-Glo MT Cell Viability Assay in HEK293 cells - 32 hour (AID 1224868). Note: nearly all actives have a fitted effect of over 50% in size. Note: potency is the fitted concentration of half-maximal effect. The method in brief:
(§2)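 Assay medium contained NanoLuc luciferase plus cell-permeant prosubstrate, added with HEK293 cells at 600 cells/well. After 5 h at 37 C/5% CO2 compounds were added; plates stayed at 37 C for 40 h with serial luminescence reads.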

Assay [17] is described as follows: qHTS RealTime-Glo MT Cell Viability Assay in HEK293 cells - 16 hour (AID 1224872). Note: nearly all actives have a fitted effect of over 50% in size. Note: potency is the fitted concentration of half-maximal effect. In a few lines: as §2
Assay [18] has as its target Nuclear receptor subfamily 1 group I member 3 (Homo sapiens) (UniProt Q14994). The assay can be described thus: qHTS assay to identify small molecule antagonists of the constitutive androstane receptor (CAR) signaling pathway (AID 1224838).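 Note: HepG2 cells stably expressing hCAR with CYP2B6 luciferase reporter stimulated by CITCO; nearly all actives have a fitted effect of over 40% in size.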 In a few lines:
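Antagonist mode used CITCO at a final 50 nM to activate CAR in human hepatoma HepG2 cells carrying stable hCAR and a 2.2 kb CYP2B6 promoter-luciferase construct. Compounds were tested at 15 concentrations over 24 h, with luminescence as the end point.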

Assay [19] has the same target. The assay can be described thus: qHTS assay to identify small molecule agonists of the constitutive androstane receptor (CAR) signaling pathway (AID 1224839). Note: nearly all actives have a fitted effect of over 15% in size. In a few lines:
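Stable hCAR/CYP2B6-2.2kb HepG2 line in DMEM with 10% FBS; compounds (15 concentrations) and 0.75 uM PK11195 final, 24 h at 37 C/5% CO2, then ONE-Glo luminescence after 30 min.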

A short description of assay [20]: qHTS assay to identify small molecule agonists of the hypoxia (HIF-1) signaling pathway (AID 1224846; active = well fitted activation curve with a large enough effect in the signal ratio in the repeat runs, not every such curve was filed as active; the % refers to the signal ratio; note: potency is the fitted concentration of half-maximal effect). In a few lines: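 Compounds from the Tox21 10K library, dissolved in DMSO, are tested for induction of a hypoxia response element–controlled beta-lactamase reporter in ME-180 cells. Exposure lasts 17 hrs at 37C after a 5 hr settling period, followed by CCF4-AM FRET substrate.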
% is set by controls: 0 for no effect and ±100 for the full control effect.

Nuclear receptor subfamily 1 group I member 3 (Homo sapiens), sequence (Q14994 whole entry, looked up): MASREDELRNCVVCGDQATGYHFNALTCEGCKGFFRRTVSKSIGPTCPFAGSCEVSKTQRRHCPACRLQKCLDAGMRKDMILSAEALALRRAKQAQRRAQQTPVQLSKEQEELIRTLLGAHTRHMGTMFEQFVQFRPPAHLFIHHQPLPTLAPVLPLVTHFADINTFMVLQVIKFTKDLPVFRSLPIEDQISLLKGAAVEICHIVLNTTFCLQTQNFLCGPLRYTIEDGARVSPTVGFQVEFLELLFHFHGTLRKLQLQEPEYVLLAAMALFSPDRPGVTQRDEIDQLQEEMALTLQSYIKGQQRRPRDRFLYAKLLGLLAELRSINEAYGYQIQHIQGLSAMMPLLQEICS
Thyrotropin receptor (Homo sapiens), sequence (P16473 whole entry, looked up): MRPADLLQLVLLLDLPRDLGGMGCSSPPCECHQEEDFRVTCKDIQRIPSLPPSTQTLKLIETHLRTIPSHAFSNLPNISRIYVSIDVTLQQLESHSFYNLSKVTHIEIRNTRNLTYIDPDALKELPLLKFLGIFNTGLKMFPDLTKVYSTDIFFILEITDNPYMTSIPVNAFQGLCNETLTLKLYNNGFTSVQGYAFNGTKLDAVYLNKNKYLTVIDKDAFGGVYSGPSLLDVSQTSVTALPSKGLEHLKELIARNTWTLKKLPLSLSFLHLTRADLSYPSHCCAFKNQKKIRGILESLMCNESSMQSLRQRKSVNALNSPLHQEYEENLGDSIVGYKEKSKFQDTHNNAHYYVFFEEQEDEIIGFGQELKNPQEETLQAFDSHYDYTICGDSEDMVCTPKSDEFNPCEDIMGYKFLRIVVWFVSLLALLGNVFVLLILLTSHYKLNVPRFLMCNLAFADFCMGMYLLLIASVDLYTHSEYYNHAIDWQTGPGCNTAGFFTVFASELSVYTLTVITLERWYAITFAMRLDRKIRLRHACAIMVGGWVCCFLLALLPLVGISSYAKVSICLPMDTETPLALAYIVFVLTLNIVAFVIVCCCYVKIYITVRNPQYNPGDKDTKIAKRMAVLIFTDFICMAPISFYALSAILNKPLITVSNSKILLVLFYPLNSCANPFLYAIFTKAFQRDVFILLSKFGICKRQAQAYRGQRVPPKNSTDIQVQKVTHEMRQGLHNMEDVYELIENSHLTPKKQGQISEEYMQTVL

Turning to `O=C(NOCC1CC1)c1ccc(F)c(F)c1Nc1ccc(I)cc1Cl`, the Potency entry in assay [1], in assay [2], in assay [4], in [5], in assay [8] and in assay [10] was “inactive” each time. For the same compound, the figures for the Potency in assay [3], in assay [6] and in assay [9] were 11.9 µM (active), 11.9 µM (active) and 0.535 µM (active), respectively. The activity change, positive = activation in [7] is -59% [at 42.5 µM].

Consider `CCCCN1CCCC[C@H]1C(=O)Nc1c(C)cccc1C`, for which the Potency entry in assay [1], in [2], in assay [11], in [12], in [13] and in [5] was “inactive” in each case. Besides, the Potency result in assay [14], in assay [15], in assay [16], in assay [8], in [10] and in assay [17] was “inactive” in each case.

In the case of `On1ccccc1=S`, the Potency in assay [1] is 1.21 µM (active); in assay [2], 0.762 µM (active); in [11], 0.605 µM (active); in [3] it was 3.4 µM (active); in assay [13], 0.432 µM (active); in assay [6], 1.21 µM (active). For the same compound, the Potency in [15] was 0.544 µM (active); in assay [10], 1.09 µM (active); in [17], 3.85 µM (active). The Potency entry in assay [4] and in [8] was “inactive” each time. In addition, in [7], the activity change, positive = activation was -71.1%.

For the compound `O=c1[nH]cnc2nc[nH]c12`, the Potency result in [2], in assay [18], in assay [19], in assay [11], in assay [3] and in [4] was “inactive” each time. In addition, the Potency result in assay [12], in [5], in [20], in [6], in assay [15] and in [16] was “inactive” each time. In addition, the Potency entry in assay [8], in assay [9], in assay [10] and in assay [17] was “inactive” each time. The activity change, positive = activation in assay [7] is 9.65% [at 42.5 µM].

With `Oc1c(Cl)cc(Cl)c2cccnc12`, the Potency entry in assay [1], in [19], in assay [4], in assay [14], in [15] and in [8] was “inactive” each time. Besides, the Potency entry in assay [17] is “inactive”. Also, the Potency in assay [11] was 26.6 µM (active); in assay [5], 39.1 µM (active); in [6], 9.44 µM (active); in assay [10] it was 9.52 µM (active). Further, in assay [7], the activity change, positive = activation is -66% [at 42.5 µM].

Turning to `O=C(O)c1cc(O)c2c(c1)C(=O)c1cccc(O)c1C2=O`, the Potency entry in assay [1], in assay [18], in assay [19], in assay [11], in assay [13] and in assay [14] was “inactive” in each case. Also, the Potency entry in assay [15], in assay [16], in assay [8], in assay [9], in assay [10] and in [17] was “inactive” each time.

In the case of `O=C1CCCc2c1cc1ccc3cccc4ccc2c1c34`, the Potency entry in assay [1], in [18], in assay [11], in assay [12], in assay [15] and in assay [8] was “inactive” throughout. For the same compound, the Potency result in [9] was “inactive”. In addition, the Potency in assay [20] is 49.6 µM (active); in assay [16] it was 11.1 µM (active).

For `CCCCCCCCCCCC(=O)NCCCN(C)C`, the Potency in assay [1] was 61.1 µM (active); in assay [11], 61.1 µM (active); in assay [13] it was 49 µM (active); in [14] it was 101 µM (active); in [15], 43.6 µM (active); in [16] it was 38.9 µM (active). The Potency in [9] was 38.9 µM (active); in assay [10] it was 49 µM (active); in [17], 49 µM (active). For the same compound, the Potency entry in assay [19] and in assay [8] was “inactive” in each case.
